34 molecules from PubChem BioAssay (NCATS) can be followed below.

“And” between values parts separate entries of the source, which are not always exact repeats. Equal values may be shown once. Records with an inconclusive call do not appear. Values without a mark were called inactive. The source made the active and inactive calls. Calls come from the whole dose curve; as a rule, active = well fitted curve in the direction sought with a large enough effect; inconclusive = small, poorly fitted or top-dose-only effect, or another doubt; inactive = no such curve, though single readings can be large; an effect the other way counts as inactive or inconclusive.

The nature of assay [1]: qHTS Assay for Identifying Gametocytocidal Compounds (AID 743244).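 Note: % is set by controls: 0 for no effect and ±100 for the full control effect; actives lower the fluorescent signal which means gametocytes are killed.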 As to conditions: P. falciparum 3D7 stage III-V gametocytes, alamarBlue, 72 h; max response: hits give low values. The procedure, abridged:
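P. falciparum 3D7 stage III–V gametocytes (20,000 cells/well) were exposed to compounds for 72 h at 37 °C, 5% CO2. AlamarBlue was then added for 24 h; decreased resorufin fluorescence (Ex 525/Em 598 nm) indicated loss of viability.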

A short description of assay [2]: qHTS assay to identify small molecule inhibitors of chordoma cells - UCH-1 (AID 1259355). Note: nearly all actives have a fitted effect of over 55% in size. Note: potency is the fitted concentration of half-maximal effect. As to conditions: UCH-1 chordoma viability, CellTiter-Glo, 48 h, combination; series mostly up to 46.1 µM. In outline:
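Seed 800 cells per well; incubate overnight at 37 C, 5% CO2. Add test compounds (15 concentrations), then the auranofin–topoisomerase-agent combination. Incubate 48hr, add CellTiter-Glo, wait 30min, read luminescence.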

The nature of assay [3]: qHTS assay to identify small molecule inhibitors of chordoma cells - UCH-2 (AID 1259356). Note: potency is the fitted concentration of half-maximal effect. As to conditions: UCH-2 chordoma viability, CellTiter-Glo ATP luminescence, 48 h; series mostly up to 46.1 µM.
Assay [4] is described as follows: P-glycoprotein substrates identified in KB-8-5-11 adenocarcinoma cell line, qHTS therapeutic library screen (AID 1346987). Note: nearly all actives have a fitted effect of over 65% in size. Note: potency is the fitted concentration of half-maximal effect. As to conditions: KB-8-5-11 (P-gp overexpressing) viability, CellTiter-Glo, 72 h; series mostly up to 44.5 µM. The procedure, abridged:
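P-gp-mediated resistance screen: KB-8-5-11 cells treated 72 h with compounds in dose-response. CellTiter-Glo viability.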

A short description of assay [5]: qHTS assay for cell viability of HEK293 cells (AID 743288). Note: % is set by controls: 0 for no effect and ±100 for the full control effect; nearly all actives have a fitted effect of over 50% in size. As to conditions: ATP luminescence (CellTiter-Glo), 18 h; max response: hits give low values. In outline:
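Total intracellular ATP, measured with a luciferase-coupled reagent, indicates the number of viable HEK293 cells. Exposure to test chemicals lasts 18 h at 37 C in 1,536-well format at 2,000 cells/well.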

The nature of assay [6]: qHTS assay for cell viability of the p53RE-bla HCT-116 cell line (AID 743292). Note: % is set by controls: 0 for no effect and ±100 for the full control effect; nearly all actives have a fitted effect of over 55% in size. As to conditions: p53RE-bla HCT-116 viability, ATP luminescence, 16 h; series mostly up to 95 µM. The procedure, abridged: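 Readout: CellTiter-Glo luminescence after 30 min RT. Treatment: compounds in DMSO, 16 h, 37 C. Cells: CellSensor p53RE-bla HCT-116, 4,000/well, preincubated 5 h.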
A short description of assay [7]: P-glycoprotein substrates identified in KB-3-1 adenocarcinoma cell line, qHTS therapeutic library screen (AID 1346986). Note: nearly all actives have a fitted effect of over 60% in size. As to conditions: KB-3-1 parental cells viability, CellTiter-Glo, 72 h; series mostly up to 44.5 µM. The procedure, abridged:
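Counter-screen: cherry-picked hits retested in the KB pair and in HEK-293 pcDNA/MDR-19 cells ± tariquidar. Primary screen used 72 h CellTiter-Glo viability in KB-3-1 and KB-8-5-11.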

`Cn1sc(Cl)cc1=O`: the max response in assay [1] is 0.945%. The Potency result in assay [2], in assay [3] and in assay [4] was “inactive” each time.

Consider `CC(=O)OC1CN2CCC1CC2` (configuration not stated), for which the Potency result in assay [2], in assay [3] and in assay [4] was “inactive” each time.

`CN1[C@@H]2CC[C@H]1CC(OC1c3ccccc3CCc3ccccc31)C2` (some centres not stated): the Potency entry in assay [2] and in assay [3] was “inactive” each time.

`CC1(C)[C@H](C=C(Cl)Cl)[C@H]1C(=O)OCc1c(F)c(F)cc(F)c1F`: the Potency entry in assay [2], in assay [3] and in assay [4] was “inactive” throughout.

Take `O=C(CCl)c1ccc(Oc2ccc(C(=O)CCl)cc2)cc1`: the max response in assay [1] is 0.618%. The Potency result in assay [2], in assay [3] and in assay [4] was “inactive” each time.

Consider `CCC1(c2ccccc2)C(=O)NC(=O)N(C(=O)c2ccccc2)C1=O` (configuration not stated), for which, in assay [1], the max response was -4.65%. Further, the Potency entry in assay [2], in assay [3] and in assay [4] was “inactive” in each case.

`CCCCCc1cc(O)c2c(c1)OC(C)(C)[C@@H]1CCC(C)=C[C@@H]21`: the Potency result in assay [2] and in assay [3] was “inactive” each time.

For `Cc1cccc(C(C)c2cnc[nH]2)c1C` (configuration not stated), the Potency result in assay [2], in assay [3] and in assay [4] was “inactive” throughout.

Regarding `O=C1C[C@@H]2OCC=C3CN4CC[C@]56c7ccccc7N1[C@H]5[C@H]2[C@H]3C[C@H]46`, the max response is 1.95% in assay [1] and -21.9% in assay [5]. Further, the Potency entry in assay [6], in assay [2], in assay [3], in assay [7] and in assay [4] was “inactive” each time.

As for `OC[C@@H](O)[C@H]1O[C@@H]2O[C@@H](C(Cl)(Cl)Cl)O[C@@H]2[C@H]1O`, the Potency result in assay [2], in assay [3] and in assay [4] was “inactive” each time.

For `CCN(CC)C(=O)/C(Cl)=C(\C)OP(=O)(OC)OC`, the Potency result in assay [2], in assay [3] and in assay [4] was “inactive” each time.

For the molecule `CCOc1ccc2c3c1O[C@H]1[C@@H](O)C=C[C@H]4[C@@H](C2)N(C)CC[C@@]341`, the Potency result in assay [2], in assay [3] and in assay [4] was “inactive” each time.

Regarding `S=C(S)N1CCNCC1`, the max response in assay [1] was -5.89%. The Potency result in assay [2], in assay [3] and in assay [4] was “inactive” throughout.

As to `CCON=O`, the Potency entry in assay [2], in assay [3] and in assay [4] was “inactive” in each case.

As for `O=C(CS(=O)C(c1ccccc1)c1ccccc1)NO` (configuration not stated), the max response in assay [1] is -0.968%. In addition, the Potency entry in assay [2], in assay [3] and in assay [4] was “inactive” in each case.

Take `CN(C)[C@@H]1C(=O)C(C(N)=O)=C(O)[C@@]2(O)C(=O)C3=C(O)c4c(O)ccc(Cl)c4[C@@](C)(O)[C@H]3C[C@@H]12`: the max response in assay [1] was 3.58%. For the same molecule, the Potency entry in assay [2], in assay [3] and in assay [4] was “inactive” each time.

In the case of `O=c1[nH]cc(N(CCCl)CCCl)c(=O)[nH]1`, the Potency entry in assay [2], in assay [3] and in assay [4] was “inactive” throughout.

Take `ClC1=C(Cl)[C@]2(Cl)[C@@H]3[C@H]4C[C@H]([C@@H]5O[C@H]45)[C@@H]3[C@@]1(Cl)C2(Cl)Cl`: the max response in assay [1] is 19.8%. Besides, the Potency entry in assay [2], in assay [3] and in assay [4] was “inactive” throughout.

On to `CCC(N)Cc1c[nH]c2ccccc12` (configuration not stated), for which the max response in assay [1] is 2.35% and -8.43%. In addition, the Potency result in assay [2], in assay [3] and in assay [4] was “inactive” throughout.

As to `CNC(=O)OCC[N+](C)(C)C`, the max response in assay [1] was -1.58%. In addition, the Potency result in assay [2], in assay [3] and in assay [4] was “inactive” throughout.

As to `CCC1(CC)C(=O)NC(=O)N(C)C1=O`, the max response in assay [1] is -12.2%. In addition, the Potency result in assay [2], in assay [3] and in assay [4] was “inactive” throughout.

`C[N+]1(C)[C@@H]2CC[C@H]1CC(OC(=O)c1c[nH]c3ccccc13)C2` (some centres not stated): the max response in assay [1] is 8.77%. Besides, the Potency result in assay [2], in assay [3] and in assay [4] was “inactive” each time.

As to `C[C@H]1CC[C@]2(NC1)O[C@H]1C[C@H]3[C@@H]4CC[C@H]5C[C@@H](O[C@@H]6O[C@H](CO)[C@H](O[C@@H]7O[C@H](CO)[C@@H](O)[C@H](O[C@@H]8OC[C@@H](O)[C@H](O)[C@H]8O)[C@H]7O[C@@H]7O[C@H](CO)[C@@H](O)[C@H](O)[C@H]7O)[C@H](O)[C@H]6O)CC[C@]5(C)[C@H]4CC[C@]3(C)[C@H]1[C@@H]2C`, the max response in assay [1] was 6.32%. For the same molecule, the Potency in assay [2] is 12.6 µM (active); in assay [3], 2.06 µM (active); in assay [4], 20.6 µM (active).

Turning to `Cc1ccccc1-n1c(CF)nc2ccc(N)cc2c1=O`, in assay [1], the max response was -0.397%. Also, the Potency entry in assay [2], in assay [3] and in assay [4] was “inactive” in each case.

Take `CC(N)Cc1ccc(O)cc1` (configuration not stated): in assay [1], the max response is 1.03%. Further, the Potency entry in assay [2], in assay [3] and in assay [4] was “inactive” in each case.

`C[C@@H](Cc1ccccc1)N(C)C`: the max response in assay [1] was -7.23%. Moreover, the Potency result in assay [2], in assay [3] and in assay [4] was “inactive” throughout.

Consider `C[C@]12CC[C@H](OS(=O)(=O)O)CC1=CC[C@@H]1[C@@H]2CC[C@]2(C)C(=O)CC[C@@H]12`, for which, in assay [1], the max response is 33.6%. Also, the Potency result in assay [2], in assay [3] and in assay [4] was “inactive” throughout.

For the molecule `c1ccc(C2(N3CCCC3)CCCCC2)cc1`, the max response in assay [1] is -1.69%. Moreover, the Potency result in assay [2], in assay [3] and in assay [4] was “inactive” in each case.

Consider `NCC(O)c1cccc(O)c1` (configuration not stated), for which the max response in assay [1] was 13.2%. Further, the Potency result in assay [2], in assay [3] and in assay [4] was “inactive” in each case.

As for `CCNC(C)Cc1cccc(C(F)(F)F)c1` (configuration not stated), the max response in assay [1] was 22.8%. Further, the Potency entry in assay [2], in assay [3] and in assay [4] was “inactive” each time.

Consider `C=CCN1CC[C@]23c4c5ccc(O)c4O[C@H]2[C@@H](O)C=C[C@H]3[C@H]1C5`, for which the max response in assay [1] is 2.17%. In addition, the Potency result in assay [2], in assay [3] and in assay [4] was “inactive” throughout.

In the case of `FC(F)OC(F)(F)C(F)Cl` (configuration not stated), the max response in assay [1] is -4.54%. Also, the Potency result in assay [2], in assay [3] and in assay [4] was “inactive” each time.

As to `c1ccc2sc(SNC3CCCCC3)nc2c1`, the max response in assay [1] was 27.5%. In addition, the Potency entry in assay [2], in assay [3] and in assay [4] was “inactive” in each case.

With `CCCC(C)(COC(N)=O)COC(=O)NC1CC1` (configuration not stated), the max response in assay [1] was 6.87%. In addition, the Potency entry in assay [2], in assay [3] and in assay [4] was “inactive” in each case.
